Data from ChEMBL document CHEMBL4513216, “Probing the Open Global Health Chemical Diversity Library for Multistage-Active Starting Points for Next-Generation Antimalarials” (ACS Infect Dis, 2020).
The campaign covered roughly 68,000 compounds. About 2,700 (4%) showed an effect of 50% or more. This excerpt belongs to a sample that is enriched for strong results.

Tested on: Plasmodium berghei
Test: Screen against P. berghei liver stage (PbLuc), transformed with Luciferase, at 2uM
Format: functional, HepG2
Conditions: tested at 2 uM

SMILES | INHIBITION [%]
Cc1nccn1C1CCCN(C(=O)c2ccnc(-n3ccnc3)c2)C1 (stereo not given) | -13.24
COc1ccccc1CN(C)C(=O)CN1CC(n2nc(C)cc2C)C1 | 18.15
O=C(Cc1csc(-c2ccco2)n1)N1CCN(CCO)CC1 | -27.91
Cc1cnn(CCNCc2c(C)nn(C)c2Cl)c1 | 56.15
Cc1ccc(S(=O)(=O)NC(=O)C2(c3ccc(F)cc3)CCC2)c(C)c1 | -2.2
COC(=O)c1cccc(S(=O)(=O)NC(=O)CC2CCCC2)c1 | -30.66
Cc1nn(C)c(Oc2ccccc2)c1CNC1CCOc2ccccc21 (stereo not given) | -15.64
Cc1ccnc(C2(C)CCCN2S(=O)(=O)c2c(C)noc2C)n1 (stereo not given) | 15.61
[O-][S+](CCN1CCc2[nH]nc(C(F)(F)F)c2C1)c1ccccc1 (stereo not given) | -62.71
CC(C)c1nc(CSc2nnc(C3CC3)n2CC(N)=O)no1 | 53.55
Cc1cnc(Nc2cccc(C3CCCN3C(=O)CO)n2)s1 (stereo not given) | 35.31
Nc1nc2cn(C3CCCC3)c(=O)c-2c[nH]1 | -33.11
c1ccc(COC[C@H]2CC[C@H]3[C@H](CCN3Cc3ccccn3)O2)nc1 | 4.54
COc1ccc(-c2noc(CN3CCN(c4cnccn4)CC3)n2)cc1 | 32.88
O=C(C1CCCCC1)N1CC2(CCNCC2)C1 | 27.1
Cn1ccnc1-c1ccc(NCc2cn3c(n2)SCC3)nn1 | -75.92
CC(C)COCCC(=O)Nc1cccnc1-n1cncn1 | 22.88
COc1cc(N2C[C@H]3CCC[C@@H](CN4CCOCC4)[C@H]3C2)ncn1 | 36.75
O=C(C[C@@H]1COC[C@H]2CN(Cc3ccc(F)cc3)C[C@@H]12)N1CCOCC1 | 20.74
O=C(Nc1nc(-c2ccccc2)ns1)N1CCC(CO)CC1 | 7.72
COc1ccc(CN2CCn3cc(CN4CCCCC4)nc3C2)cc1 | -5.87
COCCN1CCN(Cc2noc(C3CC3)n2)CC1C (stereo not given) | 53.03
Cc1ccc(C2CN(C(=O)NCc3nnc4ccccn34)CCO2)o1 (stereo not given) | 26.03
CCn1nc(C)c(NC(=O)CN2CC[C@@H](F)C2)c1C | -28.65
Cn1cc(CN2CCc3nc4sccc4c(=O)n3CC2)cn1 | 35.7
CC(c1ccncc1)N(C)S(C)(=O)=O (stereo not given) | -22.2
CCc1noc(CS(=O)(=O)C(C)c2nc(C3CC3)no2)n1 (stereo not given) | 57.16

SMILES | INHIBITION [%]
COc1c(CNC2CCCN(c3ncccn3)C2)c(C(C)C)nn1C (stereo not given) | 56.02
COCCS(=O)(=O)NC(C)c1ccc(-n2nc(C)cc2C)cc1 (stereo not given) | -25.82
CCn1cc(S(=O)(=O)Nc2nc3c(s2)CC(C)CC3)cn1 (stereo not given) | 32.56
Cc1cccc(COC[C@H]2CC[C@H]3[C@H](CCN3C(=O)CC3CC3)O2)n1 | 9.79
CCOCCN1CCN(Cc2cccc(C(=O)N(C)C)c2)CC1C (stereo not given) | 30.29
Cc1ccc(NC(=O)CNC(C)CN2CCCCC2)c(F)c1 (stereo not given) | 64.35
c1cnc(N2C[C@H]3CN(CC4CCOC4)C[C@H]3C2)nc1 (stereo not given in full) | 55.44
Fc1ccc(-c2c[nH]c([C@@H]3COCCN3)n2)cc1 | 32.59
CC(C)c1ccc(NS(=O)(=O)C=c2[nH]c(=O)n3cccc3c2=O)cc1 | 9.43
CCc1nc2n(n1)CC(NCc1cn(C)nc1-c1cccnc1)CC2 (stereo not given) | 54.29
O=C(CCN1C[C@@H]2CC[C@H]1CN(c1ncccn1)C2)NCc1ccco1 | 22.27
CC1CCN(S(=O)(=O)c2cccn(CC(=O)NC3CCCC3)c2=O)CC1 | -1.71
COCCS(=O)(=O)NC(C)c1cccc(C)c1C (stereo not given) | 16.38
Cc1ccc(CC(=O)N2CCOCC2c2ncon2)cc1 (stereo not given) | 54.99
CCOCC(O)CN1CCN(C(=O)Cc2ccc3c(c2)CCC3)CC1 (stereo not given) | 24.88
Nc1cc(N2CCC(c3cc(Cc4ccccc4)n[nH]3)CC2)ccn1 | 60.35
CN1CCCC(c2cccc(-c3cccc(F)c3)n2)C1 (stereo not given) | 13.88
CC(C)C(=O)N1Cc2ccccc2CC2(CCCCN2C)C1 (stereo not given) | 6.2
Cc1ccc(CC(=O)N2CCCC(n3ccnc3C(C)C)C2)cn1 (stereo not given) | 28.65
Cc1nn(C)c(N(C)C)c1CNCC(O)c1ccccc1F (stereo not given) | 49.9
CCCS(=O)(=O)N1CCCC1c1cccc(N(C)C)c1 (stereo not given) | -46.3
O=C(c1ccc2cc[nH]c2c1)N1CCC(Nc2cccnn2)CC1 | -16.42
Cc1ncsc1-c1nnc(C2CCN(Cc3cccc(F)c3F)CC2)o1 | 35.56
O=C(COc1ccccc1)NCCNC(=O)c1scnc1Cl | 7.71
CN1CCN(C(=O)C[C@@H]2COC[C@H]3CN(c4ccncn4)C[C@@H]23)CC1 | -69.07
O=C(CN1CCS(=O)(=O)CC1)Nc1ccc(N2CCCC2)nc1 | -4.89
CCCn1cc(Cl)c(C(=O)N2C[C@H]3CC(OC)C[C@H]3C2)n1 (stereo not given in full) | -13.75

SMILES | INHIBITION [%]
Cn1cc(I)c(C(=O)NCCCn2cc(Br)cn2)n1 | -6.71
Nc1no[n+]([O-])c1C(=O)NCc1cccnc1 | -3.26
Clc1cccc(N[C@H]2CCCN[C@H]2Cc2ccccc2)c1 | -34.37
CC(=O)c1c(C)nn(S(=O)(=O)c2ccc(F)cc2)c1C | 16.13
CC(C)c1nnc(NC(=O)CSCc2cc(=O)n3ccccc3n2)s1 | 1.87
Cc1noc(C)c1CN1C(=O)[C@@H]2CC[C@H]1CN(C(=O)c1cscn1)C2 | -13.89
CCc1ccccc1OCC(=O)N1CCOCC1c1ncon1 (stereo not given) | 53.58
O=C1CCC2(CCCN(Cc3ccccc3F)C2)N1CC1CC1 (stereo not given) | 70.48
Cc1cccc(-n2cc(C(=O)N3CCCC(n4cccn4)C3)nn2)c1 (stereo not given) | 58.53
CC(C)NC(=O)N1CCc2onc(C(=O)Nc3cccnc3)c2C1 | 18.87
CNC(=O)N1CC[C@@H]2CN(Cc3cccnc3)S(=O)(=O)[C@@H]2CC1 | -23.02
O=C(O)c1cc(NS(=O)(=O)c2ccccc2F)ccc1N1CCSCC1 | -21.39
Cc1c(-c2cc(C(=O)N3CCc4ncc(Cl)cc4C3)on2)cnn1C | -30.88
Cc1ccc(CN2CCCn3c(nc(Cn4ccnc4)cc3=O)C2)o1 | 33.97
CC(C)S(=O)(=O)NCC1CCCN(C(=O)c2ccc(Cl)cc2)C1 (stereo not given) | 16.82
CN1CCN(S(=O)(=O)c2cccc(S(=O)(=O)C3CCS(=O)(=O)C3)c2)CC1 (stereo not given) | 28.43
CN1CCN(C(=O)c2cnn(-c3ccccc3Cl)c2)CC1 | -1.02
CC(C)c1nn(C)c(N2CCOCC2)c1CNC(C)c1ccco1 (stereo not given) | 53.98
CCN1CCN(C)C(=O)C12CCN(Cc1ccsc1)CC2 | 39.18
CCn1cc(CNCCNc2ncc(Cl)cc2Cl)cn1 | -30.98
Cc1cnn(C2CCCN(C(=O)c3ccc(O)nc3)C2)c1 (stereo not given) | 45.83
CC(=O)NCCC1CCCCN1S(=O)(=O)c1ccc2ccccc2c1 (stereo not given) | 29.89
CN(Cc1nccn1CC(F)(F)F)C(=O)c1ccc(F)cc1F | 73.96
COCCC(=O)N1CCC(C(=O)c2cc(C)cnc2N)CC1 | 41.56
CCCN(C(=O)c1ocnc1C)C1CCCN(Cc2ccccc2)C1 (stereo not given) | 4.72
Cc1ccc(CC(=O)N2CCCC(c3ccn[nH]3)C2)cn1 (stereo not given) | -5.3
COCC(=O)NC(C)Cc1cccc(Cl)c1 (stereo not given) | -20.82

SMILES | INHIBITION [%]
COC(=O)[C@@H]1Cc2ncn(C(C)C)c2CN1S(=O)(=O)Cc1ccccc1 | 39.18
CCCS(=O)(=O)NC(=O)c1cc(C)n(-c2ccccc2)n1 | -1.29
COc1ccccc1C1=NOC(CC2(C(=O)O)CCOCC2)C1 (stereo not given) | 8.89
CCCNC(=O)CN1CCOC(CC)C1 (stereo not given) | 60.52
O=C(CN1C(=O)CCNC1=O)N1CCC2(CCc3ccccc32)CC1 | 12.3
c1cc(CN2CCC3(CCOCC3COCC3CC3)CC2)ccn1 (stereo not given) | 50.17
CSCCNC(=O)c1coc(COc2ccc(F)cc2)n1 | 1.88
COCC(=O)N1CCCCC1c1nccc(C)n1 (stereo not given) | 18.22
CC(C)NC1CCc2c(ccc(=O)n2CCN2CCOCC2)C1 (stereo not given) | -21.78
CC(C)[C@@H]1CN(C(=O)C2(c3ccccc3)CC2)C[C@H]1C(=O)O | 69.67
CC1c2ccc(F)cc2CCN1C(=O)c1[nH]c(=O)[nH]c(=O)c1N (stereo not given) | -36.67
CCC(=O)NCCc1cc(N2CCN(C(C)=O)CC2)nc(C2CC2)n1 | -28.81
O=S(=O)(Nc1cnn(C2CCOCC2)c1)c1ccc(F)c(F)c1 | -38.4
O=C(NCC1CCOC1)N1CCN(Cc2ccc3c(c2)CCO3)CC1 (stereo not given) | 10.62
COCCN1CCCn2cnc(CNC(=O)N(C)C)c2C1 | 2.33
NC(=O)CCC1CCCN(c2ccnc3cc(F)ccc23)C1 (stereo not given) | 1.01
O=C1NCC2(CCCN(C(=O)c3ccc4c(c3)OCCO4)CC2)O1 (stereo not given) | 24.36
O=C1CN(C(=O)CNC(CC(F)(F)F)c2ccc(F)cc2)CCN1 (stereo not given) | 7.05
CN1CCCC(c2cccc(-c3cccc(Cl)c3)n2)C1 (stereo not given) | 51.5
CCc1cc(C(F)(F)F)n2nc(C3CCCN3C(=O)COC)cc2n1 (stereo not given) | 33.56
COc1ccc(CNC(=O)Nc2cccnc2N2CCCC2)cc1O | 24.15
CC1=Nc2c(c(O)nn2C2CCOCC2)C(c2cccnc2)S1 (stereo not given) | 18.76
CCN1CC[C@@]2(C(=O)N3CCOCC3)CCN(S(=O)(=O)CC)CC[C@@H]12 | 46.32
O=C1C(Nc2nccn3cnnc23)CCN1c1cccc(Cl)c1 (stereo not given) | 34.89
